Reference: PubChem BioAssay (Tox21)
“And” between values parts separate entries of the source, which are not always exact repeats. Equal values may be shown once. Inconclusive results are not listed. The source made the active and inactive calls. Unless noted, calls come from the whole dose curve; as a rule, active = well fitted curve in the direction sought with a large enough effect in the repeat runs; inconclusive = weak or mixed curves; inactive = no such curve, though single readings can be large; an effect the other way counts as inactive or inconclusive.

Columns and labels:
[1] = qHTS assay for small molecules that induce genotoxicity in human embryonic kidney cells expressing luciferase-tagged ATAD5 (AID 651632); note: nearly all actives have a fitted effect of over 15% in size
Method in brief: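 HEK293T cells carrying a luciferase reporter tagged to ATAD5 were exposed to compound or DMSO vehicle for 16 hr at 37C, 5% CO2. Amplite was added, and after 30 min at room temperature luciferase activity was read as a marker of ATAD5 induction.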

[2] = qHTS assay for small molecule agonists of the p53 signaling pathway - cell viability (AID 651633; calls by dose curve; note: nearly all actives have a fitted effect of over 30% in size; note: potency is the fitted concentration of half-maximal effect)
Method in brief: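 p53RE-bla cells were treated with compound for 16 hours at 37 C. Cytotoxicity was then measured as CellTiter-Glo luminescence after 30 min at room temperature.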

[3] = qHTS assay for small molecule disruptors of the mitochondrial membrane potential - cell viability (AID 720634; calls by dose curve; note: nearly all actives have a fitted effect of over 20% in size; note: potency is the fitted concentration of half-maximal effect)
Method in brief: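 HepG2 cells seeded overnight at 37 C, then exposed to compound or DMSO for 1 hr at 37 C, 5% CO2. m-MPI dye added, then CellTiter-Glo for 30 min at room temperature; viability read as ATP luminescence.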

[4] = qHTS assay to test for compound auto fluorescence at 590 nm (red) in HepG2 cells (AID 720674)
Method in brief: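 HepG2 cells, 2,000 per well in MEM with 10% FBS, attached overnight at 37 C, then got 23 nL compound or DMSO. After 1 hr at 37 C, 5% CO2, red fluorescence was read at 540/590 nm against Rose Bengal sodium as reference.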

[5] = qHTS assay to test for compound auto fluorescence at 535 nm (green) in HepG2 cells (AID 720675)
[6] = qHTS assay to test for compound auto fluorescence at 460 nm (blue) in HEK293 cells (AID 720678)
Method in brief: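 After cell attachment (4-5 hr, 37C), compounds were pinned onto HEK293 monolayers in 10% dialyzed FBS medium. The blue channel (405/460 nm) was read following overnight culture. Equivalency was calculated against triamterene.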

[7] = qHTS assay to test for compound auto fluorescence at 590 nm (red) in HEK293 cells (AID 720679)
Method in brief: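 Plates of HEK293 cells (10% dialyzed FBS) are treated with 23 nL compound or DMSO vehicle after a 4-5 hr attachment period, incubated overnight at 37C, and read for red fluorescence at 540/590nm.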

[8] = qHTS assay to test for compound auto fluorescence at 535 nm (green) in HEK293 cells (AID 720680)
[9] = qHTS assay to test for compound auto fluorescence at 460 nm (blue) in HEK293 cell free culture (AID 720681)
Method in brief: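 Compounds were added to cell-free DMEM with 10% FBS and fluorescence read directly. The blue channel used 405 nm excitation and 460 nm emission, with triamterene as the reference fluorophore.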

[10] = qHTS assay to test for compound auto fluorescence at 535 nm (green) in HEK293 cell free culture (AID 720682)
Method in brief: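 Cell-free medium (DMEM, 10% FBS) receives compound or DMSO by pintool. Plate read directly at Ex 485/Em 535 nm. Signal converted to fluorescein equivalency.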

[11] = qHTS assay to test for compound auto fluorescence at 590 nm (red) in HEK293 cell free culture (AID 720683)
Method in brief: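 Cell-free wells of DMEM with 10% FBS received compound, and intrinsic fluorescence was read at excitation/emission 540/590 nm. Values expressed as equivalence to Rose Bengal sodium.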

[12] = qHTS assay to test for compound auto fluorescence at 590 nm (red) in HepG2 cell free culture (AID 720684)
Method in brief: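 Compound was pinned into wells holding MEM with 10% FBS and no cells, and red fluorescence was read at Ex/Em 540/590 nm. Signal is expressed as auto fluorescence equivalency relative to Rose Bengal sodium.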

[13] = qHTS assay to test for compound auto fluorescence at 460 nm (blue) in HepG2 cell free culture (AID 720685)
Method in brief: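 Compound (23 nL) or DMSO pinned into cell-free MEM with 10% FBS; blue fluorescence read at 405/460 nm excitation/emission, expressed as auto-fluorescence equivalency to triamterene.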

[14] = qHTS assay to test for compound auto fluorescence at 535 nm (green) in HepG2 cell free culture (AID 720686)
[15] = qHTS assay to test for compound auto fluorescence at 460 nm (blue) in HepG2 cells (AID 720687)
Method in brief: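 HepG2 cells in MEM with 10% FBS, attached overnight at 37 C, were exposed to compound or DMSO for 1 hr at 37 C, 5% CO2. Blue fluorescence was read at 405/460 nm, with triamterene as reference fluorophore.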

[16] = target: Glucocorticoid receptor (Homo sapiens) (UniProt P04150); experiment: qHTS assay to identify small molecule agonists of the glucocorticoid receptor (GR) signaling pathway (AID 720691; active = well fitted activation curve with a large enough effect in the signal ratio in the repeat runs, not every such curve was filed as active; the % refers to the signal ratio)
Method in brief: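 GR-bla HeLa cells (beta-lactamase reporter under glucocorticoid response element) were plated 4 h at 37 C/5% CO2, given compounds in DMSO, and incubated 18 h at 37 C. LiveBLAzer B/G FRET substrate was added for 2 h at room temperature, then fluorescence intensity read.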

[17] = qHTS assay for small molecules that induce genotoxicity in human embryonic kidney cells expressing luciferase-tagged ATAD5 - cell viability (AID 651634; calls by dose curve; note: nearly all actives have a fitted effect of over 25% in size; note: potency is the fitted concentration of half-maximal effect)
Method in brief: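 HEK293T cells expressing luciferase-tagged ATAD5 were exposed to compound or DMSO for 15.5 hr at 37C, 5% CO2. Viability was then read as live-cell protease activity by CellTiter-Fluor fluorescence after 30 min at 37C.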

[18] = target: Glucocorticoid receptor (Homo sapiens) (UniProt P04150); experiment: qHTS assay to identify small molecule antagonists of the glucocorticoid receptor (GR) signaling pathway (AID 720692; active = well fitted inhibition curve with a large enough effect in the signal ratio in the repeat runs, not every such curve was filed as active; the % refers to the signal ratio; note: potency is the fitted concentration of half-maximal effect)
Method in brief: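 GR-bla HeLa cells (beta-lactamase reporter under glucocorticoid response element) were pre-plated 4 h at 37 C, treated with compounds plus 5 nM dexamethasone (final) for 18 h, then read by LiveBLAzer B/G FRET fluorescence after 2 h.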

[19] = qHTS assay for small molecule disruptors of the mitochondrial membrane potential (AID 720635); note: potency is the fitted concentration of half-maximal effect
Method in brief: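 HepG2 cells exposed to compound 1 hr at 37C, then Mito-MPS dye 30 min. Ratio read of aggregate (540/590 nm) versus monomer (490/535 nm) fluorescence.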

Measured: Potency

Glucocorticoid receptor (Homo sapiens), sequence (P04150 whole entry, looked up): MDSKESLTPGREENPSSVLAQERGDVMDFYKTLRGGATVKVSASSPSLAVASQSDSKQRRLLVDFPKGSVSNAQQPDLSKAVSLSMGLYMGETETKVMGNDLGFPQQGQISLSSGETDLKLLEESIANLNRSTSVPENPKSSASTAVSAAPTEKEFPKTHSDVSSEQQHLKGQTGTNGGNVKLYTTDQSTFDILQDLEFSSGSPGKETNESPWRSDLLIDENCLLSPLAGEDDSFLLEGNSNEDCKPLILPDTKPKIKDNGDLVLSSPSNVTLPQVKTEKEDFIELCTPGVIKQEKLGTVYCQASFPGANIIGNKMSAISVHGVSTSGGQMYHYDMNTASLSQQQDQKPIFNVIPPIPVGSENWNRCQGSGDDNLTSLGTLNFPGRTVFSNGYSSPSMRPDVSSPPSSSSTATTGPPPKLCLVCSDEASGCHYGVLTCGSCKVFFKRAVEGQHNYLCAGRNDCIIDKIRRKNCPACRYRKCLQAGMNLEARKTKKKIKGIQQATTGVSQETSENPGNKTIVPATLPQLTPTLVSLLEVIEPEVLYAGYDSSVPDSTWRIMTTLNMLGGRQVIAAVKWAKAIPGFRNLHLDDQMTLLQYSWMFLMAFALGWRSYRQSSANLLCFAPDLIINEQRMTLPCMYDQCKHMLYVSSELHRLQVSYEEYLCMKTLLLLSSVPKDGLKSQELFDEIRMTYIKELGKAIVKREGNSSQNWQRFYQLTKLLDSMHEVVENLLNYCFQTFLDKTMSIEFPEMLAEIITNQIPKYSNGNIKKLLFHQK

ClCCCCBr
not listed: [17] | [18] | [19]
inactive: all other assays above

Cc1ccccc1CCl
not listed: [17] | [18] | [19]
inactive: all other assays above

O=S1OC[C@@H]2[C@H](CO1)[C@]1(Cl)C(Cl)=C(Cl)[C@@]2(Cl)C1(Cl)Cl (stereo partly drawn)
active: [2] 61.1 µM
not listed: [3] | [9] | [18] | [19]
inactive: all other assays above

O=[Se]=O
active: [17] 764 nM
not listed: [3] | [6] | [19]
inactive: all other assays above

CC(=O)NC1CCSC1=O (stereo not drawn)
not listed: [2] | [19]
inactive: all other assays above

NCC(CC(=O)O)c1ccc(Cl)cc1 (stereo not drawn)
not listed: [17] | [19]
inactive: all other assays above

COCCOCCO
not listed: [2] | [16] | [18] | [19]
inactive: all other assays above

C/C(=C\c1ccccc1)[N+](=O)[O-]
active: [17] 24300 nM
not listed: [2] | [16] | [18] | [19]
inactive: all other assays above

O=C(CBr)c1ccccc1
not listed: [17] | [18]
inactive: all other assays above

O=C1c2ccccc2C(=O)C1C(=O)C(c1ccccc1)c1ccccc1
active: [19] 21.1 µM | [18] 21.3 µM
not listed: [2] | [14] | [16]
inactive: all other assays above

Cc1c(F)c(F)c(COC(=O)C2C(/C=C(\Cl)C(F)(F)F)C2(C)C)c(F)c1F (stereo not drawn)
active: [19] 30.6 µM
not listed: [2] | [9] | [18]
inactive: all other assays above

C(=NC1CCCCC1)=NC1CCCCC1
active: [17] 30.8 µM and 43.3 µM | [3] 5.48 µM | [19] 138 nM and 217 nM
not listed: [2] | [9] | [16] | [18]
inactive: all other assays above

CCOP(=O)(OCC)Oc1ccc([N+](=O)[O-])cc1
not listed: [7] | [11] | [16] | [17] | [18] | [19]
inactive: all other assays above

Clc1cccc(SC2CCNCC2)n1
not listed: [2] | [16] | [18] | [19]
inactive: all other assays above

CCn1cc[n+](C)c1
not listed: [11] | [14] | [16] | [17] | [18]
inactive: all other assays above

CCCN(CCC)c1c([N+](=O)[O-])cc(S(C)(=O)=O)cc1[N+](=O)[O-]
not listed: [3] | [17] | [19]
inactive: all other assays above

CCCCC(CC)COP(=O)(Oc1ccccc1)Oc1ccccc1 (stereo not drawn)
not listed: [3] | [6] | [7] | [11] | [19]
inactive: all other assays above
